Assay results taken from PubChem BioAssay (NCI).
About 83,000 compounds went through this panel and 20% of them were active in at least one assay; those are over-represented in the sample as a whole.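 Results are percent growth after 48 hours of single-concentration exposure. 100 means growth as in untreated cells, lower positive values show inhibition; negative values down to -100 show cell death.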 Values without a mark were called inactive. Calls of active or inactive are those of the source. Rule for the calls: active = growth percent below 10; inactive = the rest.

Each compound was assayed on SF-268 CNS (assay: NCI-60 one-dose screen, 48 h (100 = growth as untreated, 0 = no growth, -100 = all killed)). Conditions: 10 µM unless noted.
`c1csc(C2=NN3C(C2)c2ccccc2OC3c2ccncc2)c1` (stereo not drawn) gave a growth of 89.5%.
For `CC1=CC(C)(C)Nc2ccc(Cc3ccc4c(c3)C(C)=CC(C)(C)N4)cc21`, the growth was 103%.
With `CCCCn1c(-c2ccc(C(=O)O/N=C(\N)c3ccc4ccccc4c3)cc2)nc(-c2ccccc2)c1-c1ccccc1` the growth was 48.9%.
Work on `O=C(Nc1ccc(Cl)cc1)c1cc2cc(F)ccc2cc1O` yielded a growth of 23.6%.
Work on `Cn1cc(-c2nonc2-c2cn(C)c3ccc(F)cc23)c2cc(F)ccc21` yielded a growth of 71.3%.
`CCN(CC)S(=O)(=O)c1ccc(OC)c(NC(=O)c2[nH]c(C)c3c2CCCCC3=O)c1` gave a growth of 68.4%.
Work on `COc1cccc(-c2nc3sccn3c2-c2ccnc(NCCCNS(=O)(=O)c3cccc(F)c3)c2)c1` yielded a growth of 40.9%.
With `COc1cc(/C=C/c2cc(/C=C/c3ccc(O)c(OC)c3)n(-c3c(C)cccc3C)c(=O)n2)ccc1O` the growth was 8.69% (active).
With `COc1cccc(-c2nc(SCC(=O)Nc3ccc(C(=O)/C=C/c4ccc(OC)c(OC)c4)cc3)[nH]c(=O)c2C#N)c1` the growth was 82.9%.
In the case of `Cc1cc(C)c2nc3nc(C)cc(C)c3c(N)c2c1`, the growth is reported as 19.7%.
In the case of `FC(F)(F)c1ccc(-c2cn3nc(-c4c[nH]c5ccc(Br)cc45)sc3n2)cc1`, the growth is reported as 113%.
`CC(=O)O[C@H]1[C@@H]2OC(=O)C(CSc3ccccc3)[C@@H]2C[C@H]2O[C@]2(C)CC/C=C(\C)CCC[C@@H]1C` (stereo partly drawn) was tested, and the growth was 44.7%.
In the case of `Cc1cc(C)nc(SC2=C(Nc3ccc(O)cc3)C(=O)N(Cc3ccccc3)C2=O)n1`, the growth is reported as 74.6% [40 µM].
